NPR1 activator: GC-A (human) enzyme activation. activation, % at 10 µM. 0.14% of 370,000 active. HEK293 GC-A cells, cGMP TR-FRET, EC30 ANP; 0% at EC30 ANP, 100% saturating ANP; in the data active = activation above about 40%
NPR2 activator: GC-B (human) receptor activation. activation, % at 10 µM. AID 1920062. 0.11% of 370,000 active. P20594. HEK293-GC-B cells, CNP EC30, cGMP TR-FRET; 0% at EC30 CNP, 100% saturating CNP;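 active = activation at 10 µM reaching about 35% in either raw or pattern-adjusted values, limit read from the data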
APOBEC3G inh: APOBEC3G (human) deaminase inhibition; Q9HC16; recombinant A3G, ssDNA deamination FAM/TAMRA fluorescence; inhibition, % at 20 µM; 0.28% of 330,000 active;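 active = inhibition of at least 40% at 20 µM, with no more than 30% in the related APOBEC3A deaminase screen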
APOBEC3A inh: human APOBEC3A DNA deaminase inhibition. recombinant A3A, FAM/TAMRA ssDNA deamination fluorescence. inhibition, % at 20 µM. 0.41% of 330,000 active. AID 493011;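 active = at least 40% inhibition at 20 µM here, with at most 30% in a related deaminase screen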
Target sequence (P31941 whole entry, looked up): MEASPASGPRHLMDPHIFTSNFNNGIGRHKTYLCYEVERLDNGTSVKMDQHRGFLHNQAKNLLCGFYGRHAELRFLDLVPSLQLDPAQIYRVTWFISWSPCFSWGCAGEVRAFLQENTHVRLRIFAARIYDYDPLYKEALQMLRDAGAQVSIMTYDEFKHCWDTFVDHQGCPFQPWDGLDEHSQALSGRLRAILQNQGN
FAS TE block: inhibitors of human fatty acid synthase thioesterase domain; AID 602261; inhibition, % at 15 µM; recombinant FAS-TE, OMFH fluorogenic substrate, fluorescence endpoint; P49327; 0.67% of 360,000 active;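 active = compounds whose normalised, plate-corrected inhibition of enzyme fluorescence in the single-dose primary screen is 50% or more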
APOBEC3G confirm: APOBEC3G (human) deaminase inhibition, confirmed | shares compounds with APOBEC3G inh | recombinant A3G ssDNA deaminase, UDG/FAM-TAMRA fluorescence | inhibition, % at 20 µM | 72% of 890 active | AID 493152;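 active = inhibition reaching a set limit in any replicate at 20 µM, the limit being 80% of the first screen's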
UDG A3G counter: E. coli UDG inhibition in APOBEC3G counter-screen; UDG counterscreen, FAM/TAMRA oligo fluorescence; inhibition, % at 20 µM; AID 504715; shares compounds with APOBEC3G inh; 710 tested, under 10 active;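 active = compounds giving 40% or more inhibition at 20 µM in any one of the three replicates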;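 note: inhibitors lower the FAM signal released by uracil excision and alkaline cleavage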
Target sequence (P12295 whole entry, looked up): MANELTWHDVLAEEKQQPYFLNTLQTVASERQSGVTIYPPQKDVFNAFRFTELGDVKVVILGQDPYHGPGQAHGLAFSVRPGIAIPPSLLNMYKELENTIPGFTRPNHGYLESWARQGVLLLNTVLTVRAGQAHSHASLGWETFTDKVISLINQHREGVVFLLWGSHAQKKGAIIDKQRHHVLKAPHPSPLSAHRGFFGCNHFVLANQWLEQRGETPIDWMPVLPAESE
FAS-TE conf: confirmation of human fatty acid synthase thioesterase inhibitors; shares compounds with FAS TE block; recombinant FAS-TE, OMFH fluorogenic substrate, fluorescence; inhibition, % at 15 µM; 45% of 2,300 active; AID 624325;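 active = compounds inhibiting the enzyme by at least 50% at 15 µM in any one of the replicates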
Numbers stand for hits; i = inactive; nt = no result shown. An excerpt weighted towards active compounds, which were near 1.4% of everything screened.

SMILES | NPR1 activator | NPR2 activator | APOBEC3G inh | APOBEC3A inh | FAS TE block | FAS-TE conf | others
CCC(=O)OCCNc1cc(Sc2nc3ccccc3s2)c2nonc2c1[N+](=O)[O-] | i | i | i | i | 83 | i
COc1ccc([C@@H]2[C@@H]3C(=O)N(C(C)(C)C)C(=O)[C@@H]3[C@]3(Cc4ccc(Cl)cc4)C(=O)N(c4cccc(F)c4)C(=O)N23)cc1 | i | i | i | i | 72 | i
Cc1ccc(NC(=O)c2ccccc2)cc1 | i | i | i | i | i | nt
O=C(/C=C/c1cccc([N+](=O)[O-])c1)NCCSc1ccccc1 | i | i | i | i | 69 | 80
O=C(Cc1ccc(-n2c(=O)c3ccccc3n(Cc3ccccc3F)c2=O)cc1)NCC1CCCO1 (stereo not drawn) | i | i | i | i | i | nt
COc1ccc(-n2cnc3c(sc4nc(N5CCOCC5)c5c(c43)CCCC5)c2=O)cc1 | i | i | i | i | 63 | i
O=C(NC1CCCC1)C1CCN(C(=O)c2ccc(Cl)cc2)CC1 | i | i | i | i | i | nt
COc1ccccc1CNC(=O)N(CCc1c(C)[nH]c2ccccc12)Cc1cccs1 | i | i | nt | nt | nt | nt
C/C(=N\Nc1ccccn1)c1ccc(S(=O)(=O)NCc2ccco2)cc1 | i | i | i | i | 53.7 | 40.2
Cc1ccc(C(=O)NCCSC(C)(C)C)cc1[N+](=O)[O-] | i | i | i | i | 56 | 56
O=C(CNc1cc(S(=O)(=O)N2CCCC2)ccc1OCC(F)(F)F)Nc1cc(Cl)cc(Cl)c1 | nt | nt | i | i | nt | nt
COc1cccc(OCCn2cc(C(=O)c3ccco3)c3ccccc32)c1 | i | i | i | i | i | nt
C=CCn1c(SCC(=O)C(C)(C)C)nnc1-c1ccc(Cl)cc1 | i | i | nt | nt | nt | nt
Cc1cc(C)c2c(c1)-c1c(ssc1=S)C(C)(C)N2C(=O)CN1C(=O)c2ccccc2C1=O | i | i | i | i | 62.6 | i
O=C(Nc1cc(S(=O)(=O)N2CCOCC2)ccc1N1CCCC1)c1ccc2c(c1)S(=O)(=O)c1ccccc1C2=O | i | i | 64.2 | i | 78.9 | i | APOBEC3G confirm=74.0
COCCCn1c(=NC(=O)c2ccccc2)c(C#N)cc2c(=O)n3cccc(C)c3nc21 | i | i | 45.6 | i | 51.3 | i | APOBEC3G confirm=i;UDG A3G counter=i
CCN(CC)C(=O)c1ncn2c1C(=O)NC[C@@H]2C | i | i | nt | nt | nt | nt
O=C(c1cccc(F)c1F)N1CCCC(c2nc(-c3cccs3)no2)C1 (stereo not drawn) | i | i | nt | nt | nt | nt
CCOC1=C2[C@@H](CN(S(=O)(=O)c3ccc(C)cc3)[C@H]2c2ccccc2Cl)[C@H]2C(=O)NC(=O)[C@H]2C1 | i | i | nt | nt | i | nt
O=C1C2C(c3ccccc3)(C(=O)N1c1ccc(Cl)cc1)C2(c1ccccc1)c1ccccc1 (stereo not drawn) | i | i | i | i | 60 | i
O=C(CNc1cc(S(=O)(=O)N2CCCC2)ccc1OCC(F)(F)F)Nc1ccc(SC(F)F)cc1 | i | i | i | i | 65.1 | 56.5
